Data from PubChem BioAssay (EPA / NIEHS).
Records with an inconclusive call do not appear. Calls of active or inactive are those of the source. How the source made its calls: active means hit-call score of the fitted dose curve at least 0.9, where 1 is the maximum; inconclusive means response in the unintended direction; inactive means score below 0.9.

molecular target: bovine Dopamine Receptor (DR), Non-selective Binding, DRD1 (gene 281125) (UniProt Q95136); test: NVS_GPCR_bDR_NonSelective: NovaScreen (NVS) G Protein-Coupled Receptor Assay for bovine Dopamine Receptor (DR), Non-selective Binding (AID 2283241)
Sequence (Q95136 whole entry, looked up): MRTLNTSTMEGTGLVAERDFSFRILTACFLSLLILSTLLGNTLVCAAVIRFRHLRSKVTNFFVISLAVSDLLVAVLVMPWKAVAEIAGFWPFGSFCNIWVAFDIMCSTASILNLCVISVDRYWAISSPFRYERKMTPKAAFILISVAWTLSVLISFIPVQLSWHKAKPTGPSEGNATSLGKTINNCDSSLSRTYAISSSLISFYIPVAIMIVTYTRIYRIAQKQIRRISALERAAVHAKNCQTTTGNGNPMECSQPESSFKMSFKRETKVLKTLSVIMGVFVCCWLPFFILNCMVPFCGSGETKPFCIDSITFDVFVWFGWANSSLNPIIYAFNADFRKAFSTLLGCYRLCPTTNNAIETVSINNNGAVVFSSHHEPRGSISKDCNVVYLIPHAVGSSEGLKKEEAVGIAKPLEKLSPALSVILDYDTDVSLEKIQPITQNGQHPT
In short: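 Bovine striatal membranes; radioligand displacement read by filtration and scintillation counting 1 h after dosing, loss of signal vs DMSO. Screened in duplicate at 25 uM, then concentration-response for hits.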

AC50, active:
COc1cccc([C@H](O)C2CCN(CCc3ccc(F)cc3)CC2)c1OC 5.96 µM
O=C1c2ccccc2C(=O)N1CCc1noc(-c2ccc(CN3CCCCCC3)s2)n1 14.6 µM
CN(C)C(=O)C1(N2CCCCC2)CCN(CC[C@@]2(c3ccc(Cl)c(Cl)c3)CN(C(=O)c3ccccc3)CCO2)CC1 4.5 µM
COc1cc(C(=O)NC2CCN(C)CC2)ccc1Nc1ncc2c(n1)N(C1CCCC1)CC(F)(F)C(=O)N2C 11.2 µM
CCN(CC)C(=O)c1cc(S(=O)(=O)Cc2ccccc2)c(N2CCC(c3ccccc3)CC2)cc1N(CC)CCN(C)C 6.88 µM

molecular target: Adenosine receptor A1 (Bos taurus) (UniProt P28190); test: NVS_GPCR_bAdoR_NonSelective: NovaScreen (NVS) G Protein-Coupled Receptor Assay for bovine Adenosine Receptor (AdoR), Non-selective Binding (AID 2283244)
Sequence (P28190 whole entry, looked up): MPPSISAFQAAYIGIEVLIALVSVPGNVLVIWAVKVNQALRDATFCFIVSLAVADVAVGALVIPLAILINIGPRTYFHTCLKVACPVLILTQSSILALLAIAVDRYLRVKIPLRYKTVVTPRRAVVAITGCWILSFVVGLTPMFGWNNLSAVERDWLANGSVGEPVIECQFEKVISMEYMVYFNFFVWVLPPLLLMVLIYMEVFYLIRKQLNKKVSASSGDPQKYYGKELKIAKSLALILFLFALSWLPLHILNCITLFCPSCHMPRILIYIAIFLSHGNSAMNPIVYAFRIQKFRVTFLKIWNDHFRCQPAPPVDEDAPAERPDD
Method: NVS_GPCR_bAdoR_NonSelective is a biochemical, single-readout assay that uses extracted gene-proteins from Bovine striatal membranes in a tissue-based cell-free assay. Measurements were taken 1 hour after chemical dosing in a 96-well plate.NVS_GPCR_bAdoR_NonSelective is one of one assay component(s) measured or calculated from the NVS_GPCR_bAdoR_NonSelective assay. It is designed to make measurements of radioligand binding, a form of binding reporter, as detected with scintillation counting signals by Filter-based radiodetection technology.Data from the assay component NVS_GPCR_bAdoR_NonSelective was analyzed into 1 assay endpoint. This assay endpoint, NVS_GPCR_bAdoR_NonSelective, was analyzed in the positive analysis fitting direction relative to DMSO as the negative control and baseline of activity. Using a type of binding reporter, loss-of-signal activity can be used to understand changes in the binding as they relate to the gene ADORA1. Furthermore, this assay endpoint can be referred to as a primary readout, because the performed assay has only produced 1 assay endpoint. To generalize the intended target to other relatable targets, this assay endpoint is annotated to the gpcr intended target family, where the subfamily is rhodopsin-like receptor.
Binding assays used specific radioligands (tritiated, iodinated) with non-radioactive competitive displacement ligands in agonist or antagonist protocols (as indicated) and various reference compounds and inhibitors to titrate specific binding to receptors and transporters. Most enzyme assays (CYPs, kinases, phosphatases, proteases, HDACs) used recombinant protein and specific substrates (fluorescence mostly, some colorimetric and radioactive) and inhibitors, followed by a biochemical separation of substrate and product. All assays for the biochemical HTS were initially run in duplicate at a single concentration (10 uM for CYP450 assays and 25 uM for all others). Assay-chemical combinations meeting a pre-defined threshold (e.g., 30% inhibition and other criteria defined below) were then run in singleton concentration-response format with maximum concentration of 20 uM for CYPs and 50 uM for all others. Each assay was run with positive and negative controls, and concurrent controls on every plate. The follow-up (secondary) screen tested active chemical-pairs in concentration series, as well as a few additional assays not tested in the primary screen, some selected negative inactives, and several cases re-run in the concentration series for confirmatory purposes.

AC50, active:
CN(C)c1ccc(C(=C2C=CC(=[N+](C)C)C=C2)c2ccc(N(C)C)cc2)cc1 13.6 µM
CC1(C)NC(=O)N(c2ccc([N+](=O)[O-])c(C(F)(F)F)c2)C1=O 9.79 µM
O=c1c(-c2ccc(O)cc2)coc2cc(O)cc(O)c12 18.9 µM

outcome, inactive:
CC(C)(C)c1cc(/C=C2\SC(N)=NC2=O)cc(C(C)(C)C)c1O
CCN(CC)C(=O)c1cc(S(=O)(=O)Cc2ccccc2)c(N2CCC(c3ccccc3)CC2)cc1N(CC)CCN(C)C
CCCCCCCCCC(=O)O
